Assay results taken from PubChem BioAssay (NCI).
Compounds without any hit were thinned out: in the full panel of roughly 83,000, 20% have a hit.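 Step 1: grow cells in 96-well plates. Step 2: add test compound at a single concentration. Step 3: incubate 48 h. Step 4: record percent growth.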 The source made the active and inactive calls. Rule for the calls: active = growth percent below 10; inactive = the rest.

Tested on: TK-10 renal
Assay: NCI-60 one-dose screen, 48 h (100 = growth as untreated, 0 = no growth, -100 = all killed)
Conditions: 10 µM unless noted

Row | Compound | growth
1 | C=C1C(=O)O[C@H]2[C@H]1CC/C(COC(=O)NCCc1cccc(OC)c1)=C\CC[C@@]1(C)O[C@@H]21 | 24.9% (inactive)
2 | COc1ccccc1OCC(=O)Nc1sc2c(c1C(N)=O)CCC2 | 104% (inactive)
3 | CCc1c(C(=O)Nc2ccc3ccccc3c2)[nH]c(C)c1C(C)=O | 99.8% (inactive)
4 | CCC(=O)Oc1ccc2c(c1)CC[C@@H]1[C@@H]2CC[C@]2(C)C[C@H](OC(=O)CC)C[C@@H]12 | 105% (inactive)
5 | COC(=O)CCCCN=Cc1c(O)c(O)c(C(C)C)c2cc(C)c(-c3c(C)cc4c(C(C)C)c(O)c(O)c(C=NCCCCC(=O)OC)c4c3O)c(O)c12 | 12.6% (inactive)
6 | COc1ccc2c(c1)C(C)Cc1c(N(C)C)ncnc1N2C (centres undefined) | 29.9% (inactive)
7 | Cc1ccc(S(=O)(=O)OCC(=O)Nc2ccc(C(=O)O)c(O)c2)cc1 | 118% (inactive)
8 | O=C(O)c1ccc(-n2cc(CNc3ccc(C(F)(F)F)cc3)c(-c3ccccc3)n2)cc1 | 110% (inactive)
9 | Cc1cc(C(=O)CSc2nc3ccccc3c(=O)[nH]2)c(C)n1C | 93.1% (inactive)
10 | CC/C=C\C[C@H](O)C/C=C1/C(=O)C(Cl)=C[C@@H]1C/C=C\CCCC(=O)OC | -34.2% (active)
11 | CCSc1nnc(Nc2ccc(C(C)C)cc2)s1 | 96.1% (inactive)
12 | Cc1ccc2nc(-c3c(N)n[nH]c3CCCO)[nH]c(=O)c2c1 | 109% (inactive)
13 | COc1cc(C(=O)N2CCN(C(=O)c3ccco3)CC2)c(N)cc1OCc1ccccc1 | 107% (inactive)
14 | O=C(Nc1cccc(Cl)c1)c1cc([N+](=O)[O-])ccc1O | 61% (inactive)
15 | O=C(CNC(=O)c1cccc2ccccc12)Nc1ccccc1Oc1ccccc1 | 19.8% (inactive)
16 | Nc1cccc2c1CN(C1CCC(=O)NC1=O)C2=O (centres undefined) | 132% (inactive)
17 | Nc1ccc(S(=O)(=O)c2ccc(Cl)cc2)cc1 | 96.4% (inactive)
18 | CNC(=O)c1cc(Oc2ccc3c(c2)sc2nc(-c4ccc(Cl)cc4)cn23)ccn1 | 110% (inactive)
19 | Cc1cc(C)c2c(=O)[nH]c(SCC(=O)Nc3cccc(S(=O)(=O)N(C)C)c3)nc2n1 | 98.4% (inactive)
20 | CSc1ccccc1C#C/C=C\C#Cc1ccccc1N1CCCC1=O | 83.1% (inactive)

Row | Compound | growth
21 | O=S(=O)(NCCCNc1cc(-c2cn(-c3ccccc3)nc2-c2cccc(O)c2)ccn1)c1ccc(Cl)cc1 | 33.5% (inactive)
22 | CC(=O)Oc1cccc(OC(C)=O)c1OC(C)=O | 107% (inactive)
23 | C=C1C(=O)O[C@H]2[C@H]1CC/C(COC(=O)NCCc1ccc(Br)cc1)=C\CC[C@@]1(C)O[C@@H]21 | 25.9% (inactive)
24 | O=S=Nc1ccc([N+](=O)[O-])cc1 | 84.9% (inactive)
25 | COc1ccc(N=C2NN=C(c3ccc(F)cc3)CS2)cc1OC | 89.8% (inactive)
26 | NC(C(=O)O)C(O)c1ccc(OCc2ccccc2)c(OCc2ccccc2)c1 (centres undefined) | 104% (inactive)
27 | CC/C=C\C[C@H]1C/C=C2/C(=O)C(Cl)=C[C@@H]2C/C=C\CCCC(=O)O1 | -55.3% (active)
28 | Cc1sc2nc(CSc3nnc(-c4ccco4)o3)[nH]c(=O)c2c1C | 189% (inactive)
29 | O=S(=O)(NCCCNc1cc(-c2cn(-c3ccccc3)nc2-c2cccc(O)c2)ccn1)c1cccc2ccccc12 | 66.3% (inactive)
30 | CN(C)c1nc(N)c(N=O)c(N)n1 | 110% (inactive)
31 | O=C1NC(Cc2c[nH]c3ccccc23)C(=O)N1Cc1ccc(Cl)cc1 (centres undefined) | 135% (inactive)
32 | COC(=O)c1ccc(C)cc1 | -16.3% (active)
33 | COC(=O)CCCCCN=Cc1c(O)c(O)c(C(C)C)c2cc(C)c(-c3c(C)cc4c(C(C)C)c(O)c(O)c(C=NCCCCCC(=O)OC)c4c3O)c(O)c12 | 3.95% (active)
34 | O=S(=O)(NCCCNc1nccc(-c2c(-c3ccc(F)c(O)c3)nc3sccn23)n1)c1ccc(Cl)cc1 | 135% (inactive)
35 | COc1ncc(-c2ccc3ncnc(Nc4cccc(Cl)c4)c3c2)cc1N(S(C)(=O)=O)S(C)(=O)=O | 5.88% (active)
36 | CC(Br)C(O)c1cc2c(cc1Br)OCO2 (centres undefined) | 114% (inactive)
37 | O=S(=O)(NCCCNc1cc(-c2cn(-c3ccccc3)nc2-c2cccc(O)c2)ccn1)c1ccc(Br)cc1 | 32.2% (inactive)
38 | COc1ccc2c(c1)NC(=O)CN2c1nc(C)nc2ccccc12 | 14.8% (inactive)
39 | NC(=O)c1c(NC(=O)c2ccc3c(c2)OCO3)sc2c1CCC(=O)C2 | -20.2% (active)
